Results filed as inconclusive are left out. Where a call stands in place of a potency, no number is given. The source made the active and inactive calls. Calls follow the shape of the full dose curve.
assay: qHTS assay to identify small molecule agonists of H2AX - cell viability counter screen (AID 1224847); conditions: CHO-K1 viability, CellTiter-Glo luminescence, 3 h; series mostly up to 154 µM; activity change, negative = cytotoxicity: at the top concentration; also: top concentration of the series differs between compounds; nearly all actives have a fitted effect of over 30% in size
Text: National Center for Advancing Translational Sciences [NCATS]
NIH Chemical Genomics Center [NCGC]
U.S. Environmental Protection Agency [EPA]
National Institutes of Environmental Health Sciences [NIEHS]
National Toxicology Program [NTP]
U.S. Food and Drug Administration [FDA]
HTRF phospho-H2AX (Ser139) assay (Cisbio Bioassays, US) enables the quantitative detection of the histone variant H2AX when phosphorylated on serine 139. When double-stranded DNA breaks, either by ionizing radiation or endogenous physiological processes, H2AX becomes phosphorylated at Ser139. This phospho-Ser139 serves as a sensitive biomarker for the detection of such breaks, localizing the site of DNA repair. So, HTRF phospho-H2AX Ser139 is a pertinent assay to study genome stability, the cell cycle, DNA repair, and it serves as a biomarker for cancer, and to understand aging. Wild type CHO-K1 cells were used to identify the inducers of Phospho-H2AX Ser 139 from the Tox21 compound collections. Also cytotoxicity of the Tox21 10K compound library against the CHO-K1 cell line was tested by measuring the cell viability using CellTiter-Glo assay (Promega, Madison, WI).
Tox21 Assay Protocol Summary:
The CHO-K1 cells suspended in culture medium containing 10% FBS were dispensed at 1000 cells/ 3 ul/well in 1536-well white wall/solid bottom plates (Greiner Bio-One North America, NC) using a Multidrop Combi (Thermo Fisher Scientific Inc., Waltham, MA). After the assay plates were incubated at 37C overnight, 23 nl of compounds at 15 concentrations (from 5-48 columns) or positive control (from 1 to 4 columns) were transferred to the assay plates using a Pintool station (Wako, San Diego, CA) into each well resulting in a final DMSO concentration of 0.76%. After 3hr incubation at 37C, 3 uL/well CellTiter-Glo luminescent cell viability reagent (Promega Corporation, Madison, WI) was added using a Flying Reagent Dispenser (FRD) (Aurora Discovery, CA). After incubation at room temperature for 30 min, the luminescence intensity was read using a ViewLux plate reader (PerkinElmer, Waltham, MA).

Structure (SMILES) | activity change, negative = cytotoxicity | Potency
O=[N+]([O-])c1ccc([As](=O)(O)O)cc1 | -0.984% [at 70.9 µM] (inactive) | –
Cc1ccc(N)cc1N | – | inactive
CCC[N+](=O)[O-] | – | inactive
BrCCBr | – | inactive
C#CC(C)(C)NC(=O)c1cc(Cl)cc(Cl)c1 | – | inactive
CCCN(CCC)N=O | – | inactive
[O-][Cl+2]([O-])O | – | inactive
CC(C)NC(=O)N1CC(=O)N(c2cc(Cl)cc(Cl)c2)C1=O | – | inactive
COC(=O)c1ccccc1C(=O)OC | – | inactive
CCN(CC)c1ccccc1 | – | inactive
NCCc1ccc(O)cc1 | – | inactive
C=C(C)CCl | – | inactive
CC(C)=C[C@@H]1[C@@H](C(=O)OCc2coc(Cc3ccccc3)c2)C1(C)C | -8.85% [at 70.9 µM] (inactive) | –
CC1C=[C-]C=C1.[C-]#[O+].[C-]#[O+].[C-]#[O+].[Mn] | – | inactive
CCOC(=O)c1ccccc1C(=O)OCC | – | inactive
CC1OC(C)OC(C)O1 (stereo not given) | 0.495% [at 70.9 µM] (inactive) | –
COC(=O)NC(=S)Nc1ccccc1NC(=S)NC(=O)OC | – | inactive
Cn1cc(-c2ccccc2)c(=O)c(-c2cccc(C(F)(F)F)c2)c1 | – | inactive
OCCN(CCO)CCO | – | inactive
Cc1ccc([N+](=O)[O-])cc1C | – | inactive

Structure (SMILES) | activity change, negative = cytotoxicity | Potency
Nc1ccccc1C(=O)O | – | inactive
CC(Br)C(=O)O (stereo not given) | – | inactive
O=C1CCCN1 | – | inactive
CC(C)C#N | – | inactive
Clc1ccc(Cl)cc1 | – | inactive
c1cc2c3c(cccc3c1)CC2 | – | inactive
CNC(=O)Oc1ccccc1OC(C)C | – | inactive
C1CC2OC2CC1C1CO1 (stereo not given) | – | inactive
Cc1[nH]c(=O)n(C(C)(C)C)c(=O)c1Cl | – | inactive
Oc1ccccc1Cl | – | inactive
Nc1c(Cl)c(Cl)nc(C(=O)O)c1Cl | – | inactive
CON(C)C(=O)Nc1ccc(Cl)c(Cl)c1 | -7.23% (inactive) | –
COC(=O)c1ccccc1N | – | inactive
ClCCBr | – | inactive
Cc1cc(-c2cc(C)c(N)c(C)c2)cc(C)c1N | – | inactive
C=CC(N)=O | – | inactive
C1CN2CCN1CC2 | – | inactive
CC(C)C1(C)N=C(c2nc3ccccc3cc2C(=O)O)NC1=O (stereo not given) | – | inactive
Cc1ccc(N)cc1Cl | – | inactive
CN1C(=O)CN=C(c2ccccc2)c2cc(Cl)ccc21 | – | inactive

Source: PubChem BioAssay (Tox21)
